Test results taken from PubChem BioAssay (NCATS).
Records with an inconclusive call do not appear. Activity calls are given as the source filed them. Calls come from the whole dose curve; as a rule, active = well fitted inhibition curve with a large enough effect; inconclusive = small, poorly fitted or top-dose-only effect; inactive = flat fitted curve, though single readings scatter.

What was measured:
Assay in all cases: Cytotoxic Profiling of Annotated Libraries Using Quantitative High-Throughput Screening (AID 1296008); note: nearly all actives have a fitted effect of over 60% in size
Settings in all cases: Five cell lines viability, CellTiter-Glo ATP luminescence, 48-72 h; max response: hits give low values
CRL-7250 = normal cell line; test system: CRL-7250
Outline: (§1)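 Cytotoxicity was measured as CellTiter-Glo ATP luminescence, read after 10 min at room temperature. Compound treatment of the cells lasted 48 or 72 hr at 37 degrees Celsius in a qHTS format.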

HEK293 = test system: HEK293
Outline: as §1

HaCat = test system: HaCat
Outline: as §1

KB-3-1 = test system: KB-3-1
Outline: as §1

NIH3T3 = test system: NIH3T3
Outline: as §1

Measured: max response
% is set by controls: 0 for no effect and ±100 for the full control effect.

CC1CCC2C(C)(C)[C@H](O)CC[C@]2(C)C12Cc1c(O)cc3c(c1O2)CN(C(CCC(=O)O)C(=O)O)C3=O (stereo not given in full)
inactive: CRL-7250 -1.74% | HEK293 0.0488% | HaCat | KB-3-1 | NIH3T3 3.99%

COc1cc(/C=C/c2ccccc2)c(C(=O)O)c(O)c1CC=C(C)C
inactive: CRL-7250 -4.97% | HEK293 2.12% | HaCat | KB-3-1 6.27% | NIH3T3 3.69%

CC1(C)[C@@H]2CC=C(CO[C@@H]3O[C@H](CO[C@@H]4OC[C@H](O)[C@H](O)[C@H]4O)[C@@H](O)[C@H](O)[C@H]3O)[C@H]1C2
inactive: CRL-7250 0.583% | HEK293 2.49% | HaCat -0.954% | KB-3-1 | NIH3T3

CC(C)=C1C[C@@]2(C)C(=CC1=O)CC[C@@H](O)[C@@H]2C
inactive: CRL-7250 -13.6% | HEK293 | HaCat -1.2% | KB-3-1 3.47% | NIH3T3 -19.7%

CC1(C)CCCC2(C)c3c4c(c(=O)oc(=O)c3=CCC12)=CCC1C(C)(C)CCCC41C (stereo not given)
inactive: CRL-7250 -2.61% | HEK293 2.74% | HaCat 0.0105% | KB-3-1 | NIH3T3

CC1=C2CC(C)(C)CC2C(O)C2=C(C1)C(=O)OC2O (stereo not given)
inactive: CRL-7250 | HEK293 4.01% | HaCat | KB-3-1 | NIH3T3 -6.57%

CC1OC(O[C@H]2CC[C@@]3(C)C(CC[C@]4(C)C3CC=C3C5CC(C)(C)CC[C@]5(C(=O)OC5OC(CO)C(OC6OCC(OC7OCC(O)C(O)C7O)C(O)C6O)C(O)C5O)CC[C@]34C)C2(C)C)C(O)C(O)C1OC1OC(CO)C(O)C(OC2OC(CO)C(O)C(O)C2O)C1O (stereo not given in full)
inactive: CRL-7250 -2.46% | HEK293 -5.73% | HaCat | KB-3-1 2.43% | NIH3T3 -1.17%

CC(C)=CCC[C@](C)(O[C@@H]1O[C@H](CO)[C@@H](O)[C@H](O)[C@H]1O)[C@H]1CC[C@]2(C)[C@@H]1[C@H](O)CC1[C@@]3(C)CC[C@H](O)C(C)(C)C3[C@@H](O[C@@H]3O[C@H](CO)[C@@H](O)[C@H](O)[C@H]3O[C@@H]3O[C@@H](C)[C@H](O)[C@@H](O)[C@H]3O)C[C@]12C (stereo not given in full)
inactive: CRL-7250 -1.6% | HEK293 -1.21% | HaCat -12.1% | KB-3-1 8.47% | NIH3T3

Fc1ccc(-c2c3cccc(C(F)(F)F)c3nn2Cc2ccc(F)cc2Cl)cc1
inactive: CRL-7250 -3.03% | HEK293 0.746% | HaCat | KB-3-1 -3.04% | NIH3T3

NC(=O)[C@H](Cc1ccccc1)NC(=O)[C@H](CCCN=C(N)N)NC(=O)C12CC3CC(CC(C3)C1)C2
inactive: CRL-7250 -2.98% | HEK293 -11.4% | HaCat | KB-3-1 | NIH3T3

Cn1c2ccc(NC(=O)c3ccccc3)cc2c(=O)n2nc(C(=O)O)cc12
inactive: CRL-7250 | HEK293 -1.26% | HaCat | KB-3-1 0.84% | NIH3T3

COc1cc(CC2COC(c3ccc(OC4OC(CO)C(O)C(O)C4O)c(OC)c3)C2CO)ccc1O (stereo not given)
inactive: CRL-7250 | HEK293 0.464% | HaCat | KB-3-1 | NIH3T3

COc1cc(C2Oc3c(OC)cc(CCCO)cc3C2CO)ccc1O (stereo not given)
inactive: CRL-7250 | HEK293 3.43% | HaCat | KB-3-1 | NIH3T3 -0.27%

CC(=O)O[C@@H](C[C@@H]1C=C(C)C(=O)O1)[C@H](C)[C@H]1CCC2[C@@]3(C)CC[C@H](O[C@@H]4O[C@H](CO)[C@@H](O)[C@H](O)[C@H]4O[C@@H]4O[C@@H](C)[C@H](O)[C@@H](O)[C@H]4O)C(C)(C)C3CC[C@@]2(C)[C@@]12COC(=O)C2 (stereo not given in full)
inactive: CRL-7250 | HEK293 -15.8% | HaCat | KB-3-1 1.23% | NIH3T3

COc1cc(O)cc(C)c1C(=O)OC1C(CO)OC(n2ccc(=O)[nH]c2=O)C1OC(C)=O (stereo not given)
inactive: CRL-7250 | HEK293 2.97% | HaCat | KB-3-1 8.59% | NIH3T3 -1.67%

C[C@@H]1O[C@@H](O[C@H]2[C@H](O[C@H]3[C@H](O[C@H]4CC[C@@]5(C)C(CC[C@]6(C)C5CC=C5[C@@H]7CC(C)(C)C[C@@H](O)[C@]7(C)CC[C@]56C)[C@@]4(C)CO)O[C@H](C(=O)O)[C@@H](O)[C@@H]3O)O[C@H](C(=O)O)[C@H](O)[C@@H]2O)[C@H](O)[C@H](O)[C@H]1O (stereo not given in full)
inactive: CRL-7250 -5.52% | HEK293 -6.47% | HaCat | KB-3-1 -1.92% | NIH3T3

CC(CCc1ccc(O)cc1)O[C@@H]1O[C@H](CO[C@@H]2OC(CO)[C@H](O)[C@H]2O)[C@@H](O)[C@H](O)[C@H]1O (stereo not given in full)
inactive: CRL-7250 -0.0719% | HEK293 | HaCat -7.01% | KB-3-1 | NIH3T3 -1.05%

C/C=C(\C)C(=O)OC1C2(O)CC3=C4CC(=O)OC(c5ccoc5)C4(C)CCC3C(C)(C2=O)C(C(OC(C)=O)C(=O)OC)C1(C)C (stereo not given)
inactive: CRL-7250 | HEK293 -2.36% | HaCat | KB-3-1 -3.65% | NIH3T3 1.4%
